Compounds with a hit are over-represented: about 9.2% of the library has one in this group of screens.
ELG1 genotox: genotoxicity induction in ELG1-luciferase HEK293T cells | 330,000 tested, 1.3% active | HEK293T ELG1-luciferase reporter, luminescence, 16 h | Potency, µM (titrated, usually from 46 µM), for inactives: at the highest dose activity change, positive = activation, usual class: activators; further: % of control where 0% means no effect; nearly all actives have a fitted effect of over 60% in size
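HEK293T cells expressing luciferase-tagged ELG1 were treated with compound or DMSO for 16 hr at 37°C. Luciferase activity was then read after 30 min with ONE-Glo at room temperature; rising signal flags genetic stress.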
NPC1 promoter act: activators of NPC1 promoter. 320,000 tested, 2.4% active. Potency, µM (titrated, usually from 9.22 µM), for inactives: at the top dose activation, most hits filed as activators. Huh7 NPC1 promoter luciferase reporter, 24 h; further: % of control where 0% means no effect; nearly all actives have a fitted effect of over 60% in size
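Luminescence read-out of NPC1 promoter-driven luciferase in stably transfected Huh7 cells; compounds delivered in DMSO and left 24 h at 37C, 5% CO2, qHTS titration format.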
FLuc modulator: inhibits or activates purified firefly luciferase, miR-21 counter-screen; P08659; purified FLuc, Km substrates, luminescence inhibition; Potency, µM (highest dose often 57.5 µM), for inactives: top-dose activity change, negative = inhibition, most hits filed as inhibitors; AID 588342; 360,000 tested, 6.9% active;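 further: plate controls were vehicle for no effect and reference inhibitor for full effect; nearly all actives have a fitted effect of over 55% in size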
Target sequence (P08659 whole entry, looked up): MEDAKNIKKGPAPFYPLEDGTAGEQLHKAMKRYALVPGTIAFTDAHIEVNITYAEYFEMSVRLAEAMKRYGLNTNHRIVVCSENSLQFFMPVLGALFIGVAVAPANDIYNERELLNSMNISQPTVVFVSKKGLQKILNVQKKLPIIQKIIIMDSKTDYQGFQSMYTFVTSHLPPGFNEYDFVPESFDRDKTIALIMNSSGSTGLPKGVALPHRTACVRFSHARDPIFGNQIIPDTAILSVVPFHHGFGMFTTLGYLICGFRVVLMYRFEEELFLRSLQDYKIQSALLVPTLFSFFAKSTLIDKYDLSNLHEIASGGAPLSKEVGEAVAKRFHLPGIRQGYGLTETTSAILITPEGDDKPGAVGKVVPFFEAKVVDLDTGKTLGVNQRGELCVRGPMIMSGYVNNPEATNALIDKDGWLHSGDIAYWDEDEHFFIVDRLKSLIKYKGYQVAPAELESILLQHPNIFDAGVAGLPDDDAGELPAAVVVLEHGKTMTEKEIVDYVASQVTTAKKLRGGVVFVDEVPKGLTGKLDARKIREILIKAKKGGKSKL
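Purified P. pyralis luciferase, 10 nM final, with Km-level 10 uM D-luciferin and 10 uM ATP in 50 mM Tris acetate pH 7.5, 10 mM Mg acetate, 0.01% Tween-20, 0.05% BSA; 6-point qHTS titration about 60 µM downward; luminescence read.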
ELG1 repair inh: inhibitors of ELG1-dependent DNA repair in HEK293T cells; HEK293T ELG1-luciferase reporter, luminescence, 16 h; DNA damage induced by 5-fluorouridine; Potency, µM (top dose mostly 46.1 µM), inactives show top-dose activity change, negative = inhibition, actives largely listed as inhibitors; 330,000 tested, 2.3% active; AID 504467; further: on the % scale 0 is the no-effect control and ±100 the full control effect; nearly all actives have a fitted effect of over 55% in size
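Reporter activity after DNA damage by 5-fluorouridine is monitored. Compound-treated cells incubate 16 hr at 37 °C, then ONE-Glo is added for 30 min before luminescence reading.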
SMN2 splice enh: increases expression of the SMN2 splice variant; 210,000 tested, 2.8% active; HEK293 SMN2-luciferase splicing reporter, luminescence, 30-36 h; Potency, µM (top dose mostly 46.1 µM), for inactives: at the top dose activity change, positive = activation, actives largely listed as activators; further: % of control where 0% means no effect; nearly all actives have a fitted effect of over 55% in size
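HEK293 cells carry an SMN2 […]–luciferase reporter in which exon 7 inclusion puts luciferase in frame. Cells were plated 10-12 h before compound addition, then incubated 30-36 h at 37C. ONE-Glo luminescence was read; sodium butyrate at 4.5 mM final served as control.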
Rab9 prom act: activates the Rab9 promoter | Huh7 Rab9 promoter-luciferase reporter, luminescence, 24 h | 320,000 tested, 2.8% active | Potency, µM (top dose mostly 9.22 µM), inactives show top-dose activation, negative = inhibition, hits mostly activators; further: % of control where 0% means no effect; nearly all actives have a fitted effect of over 60% in size
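Cells were plated at 1500 per well in reduced-serum medium with 10% FBS and left 2 h. Compound in DMSO was then added for 24 h at 37 °C. Reporter signal was read by luminescence after 10 min with luciferase detection reagent.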
An asterisk follows results filed as active; ? = inconclusive; nt = no result given; [ ] = remark or other dose. The call rests on the fitted dose curve; in most records, active means well fitted curve in the direction sought with a large enough effect; inconclusive means small, poorly fitted or top-dose-only effect, or another doubt; inactive means no such curve, though single readings can be large; an effect the other way counts as inactive or inconclusive. Potency means the concentration at half of the fitted maximal effect.

SMILES | ELG1 genotox | NPC1 promoter act | FLuc modulator | ELG1 repair inh | SMN2 splice enh | Rab9 prom act
Cc1cccc(-c2oc3ccccc3c2-c2ccc3c(c2)OCO3)c1 | -0.4% | -1.5% | 0.5% | -14.1% | nt | -1.6%
Cc1nn(-c2ccc([N+](=O)[O-])cc2)c2c1C(c1cccc(Br)c1)N1C(=N2)C(=O)Nc2ccccc21 (stereo not given) | -7.8% | -14.8% | -0.9% | ? | -0.9% | -17.4%
COc1ccc(/C=C(\C#N)C(=O)N=CN(C)C)cc1 | 0.9% | -0.4% | 13.5µM* | ? | -5.3% | -1.8%
C/C(=N\OC(=O)c1ccccc1F)c1nccs1 | 0.8% | 3.9% | 1.35µM* | 2.4% | -13.7% | 2.9%
Cn1c(=O)c(NC2CCCCC2)c2c3c(cccc31)C(=O)c1ccccc1-2 | -11.8% | -4.0% | -3.9% | 18.3µM* | nt | -17.1%
Cc1cc(C(=O)N2CCc3c([nH]c4ccccc34)C2c2cccc(Cl)c2)nn1C (stereo not given) | -10.6% | 1.1% | -10.4% | ? | nt | -0.7%
Cc1nc2cc(NC(=O)CCS(=O)(=O)c3ccccc3)ccc2s1 | ? | 2µM* | 9.53µM* | ? | 10µM* | 1.41µM*
CCc1cc2c(=O)c(-c3nc4ccccc4n3C)c(COCC(=O)O)oc2cc1O | -1.9% | 1.8% | 0.9% | 12.5% | 11.4% | 10.6%
c1ccc2c(c1)CCc1c-2nc2ccccc2c1N1CCOCC1 | -7.0% | -3.1% | -10.3% | 0.0% | nt | -13.0%
Cc1c(-c2nc(N)nc(Nc3ccccc3)n2)oc2ccccc12 | 7.31µM* | 1.41µM* | 4.78µM* | ? | 11.2µM* | 2.51µM*
CCN(CC)c1ccc(C=C2C(=O)OC(c3ccccc3)OC2=O)cc1 (stereo not given) | -8.7% | -2.1% | 12µM* | ? | -3.0% | -1.0%
Cc1cccc(NCc2nc3ccccc3n2Cc2ccccc2)c1 | 15.0% | 12.0% | 23.9µM* | ? | 1.2% | 3.7%
Cc1cc(=O)n2nc(N3CCCC(C(=O)NCc4ccccc4Cl)C3)sc2n1 (stereo not given) | 2.0% | -1.3% | 1.2% | 7.8% | nt | 0.0%
CCc1ccc(-c2nn(CC(=O)NC3CCCC3)c3c2cnc2ccc(F)cc23)cc1 | nt | nt | 2.6% | nt | nt | nt
COc1ccc(C(=O)Nc2nccs2)cc1[N+](=O)[O-] | 9.6% | 11.3% | -11.1% | ? | 11.9% | 1.2%
Cc1ccc(CNC(=O)Cc2c(C(=O)O)c(C)cn2C)cc1 | nt | nt | -0.8% | nt | nt | nt
O=c1cnc2cnc(Oc3ccccc3)nc2n1Cc1cccs1 | nt | nt | nt | nt | -19.8% | nt
CCCCn1c(N)c(N(CCOC)C(=O)COC(=O)C(C)(C)Oc2ccc(Cl)cc2)c(=O)[nH]c1=O | 5.2% | -0.2% | 3.9% | ? | nt | -2.0%
Nc1ccc(C(=O)N/N=C/c2cn(Cc3ccc(F)cc3)c3ccccc23)cc1 | -0.3% | -0.5% | ? | -7.0% | nt | 3.3%
Cc1c(C(=O)Nc2ccccc2F)cnn1-c1ccccc1 | 8.2µM* | 2.51µM* | 5.36µM* | ? | nt | 1.41µM*
O=C(Nc1ccccc1N1CCOCC1)c1cccc(Oc2ccccc2)c1 | -10.9% | -35.1% | 21.3µM* | -9.9% | nt | 5.7%
O=C1N(c2ccccc2C(F)(F)F)O[C@]1(c1ccccc1)C1CCCC1 | -3.3% | -4.8% | 4.6% | ? | nt | -8.3%
CCOc1ccc(NC(=O)Nc2cccc(C)n2)cc1 | 16.2% | 3.55µM* | ? | ? | 28.3% | 2.51µM*
Cc1cc(N2CCCC2)ccc1/C=C1/C(=O)N(C)C(=S)N1C | -0.1% | -16.9% | -14.6% | -16.0% | -14.6% | -16.6%
COc1ccc(NC2=Nc3cccc4cccc2c34)cc1 | 10.8% | -1.8% | 13.5µM* | ? | -10.8%[1.84 µM] | -1.9%
SMILES | ELG1 genotox | NPC1 promoter act | FLuc modulator | ELG1 repair inh | SMN2 splice enh | Rab9 prom act
CCn1cc2nc(SCc3cccc(C(F)(F)F)c3)n(Cc3ccc(Cl)cc3)c(=O)c2n1 | nt | nt | 2.1% | nt | nt | nt
Cn1c(=O)n(C)c2cc(NC(=O)c3cc4ccccc4o3)ccc21 | 16.4µM* | 13.7% | ? | ? | nt | 27.9%
Cc1ccc(S(=O)(=O)N2CCN(CC(=O)Nc3ccc(N4CCOCC4)cc3)CC2)cc1C | 1.6% | -0.4% | -0.1% | -0.2% | -5.3% | -13.2%
C/C(=C\C(=O)Nc1nccs1)c1ccccc1 | nt | nt | 9.53µM* | nt | ? | nt
O=C(c1ccc([N+](=O)[O-])o1)N1CCN(c2nc3ccc(F)cc3s2)CC1 | -3.6% | -5.7% | 5.5% | ? | nt | 15.9%
CCC1(c2ccc(Cl)cc2)NC(=S)N(c2ccc(C)cc2)N1 (stereo not given) | ? | 7.1% | 16.9µM* | ? | -54.7% | 18.8%
CCOc1ccccc1CNC(=O)C1CCN(Cc2cc3ccccc3n2Cc2ccccc2)CC1 | nt | nt | 3.4% | nt | nt | nt
COc1ccc(C(=O)N2CCN(S(=O)(=O)c3ccc(C)cc3C)CC2)cc1OC | 0.7% | -0.2% | -1.9% | ? | -12.1% | -2.2%
COc1ccc(NC(=O)CN(C)S(=O)(=O)c2ccc(C(=O)N3CCOCC3)s2)cc1 | nt | nt | -8.3% | nt | nt | nt
COc1cc([N+](=O)[O-])ccc1NC(=O)NNC(=O)c1sccc1C | 9.8% | -0.9% | -15.1% | 11.5% | nt | -1.2%
COc1ccccc1C(=O)CSc1nccn1C | 8.6% | 22.8% | ? | ? | nt | 26.8%
Cc1oc(-c2ccccc2)cc1C(=O)Nc1cccc(/C=C/C(=O)O)c1 | 1.4% | -1.3% | 15.1µM* | 0.0% | 3.5% | -0.5%
CCOC(=O)c1ccccc1NC(=O)C1CSC2(C)CCC(=O)N12 (stereo not given) | 2.2% | -1.4% | 0.6% | 0.3% | nt | 4.0%
COc1ccc(OCCOC(=O)CNS(=O)(=O)c2ccc(SC)c([N+](=O)[O-])c2)cc1 | -0.7% | -0.1% | -1.2% | -1.5% | nt | 3.6%
CC(C)C(=O)N1CCN(c2ccc(NC(=O)COc3ccccc3[N+](=O)[O-])cc2)CC1 | -25.5% | -2.3% | 3.7% | 9.2µM* | -81.0% | -30.8%
Cc1nn2c(=O)cc(COC(=O)c3cccc(NC(=O)c4ccc(C(C)(C)C)cc4)c3)nc2s1 | nt | nt | 0.536µM* | nt | nt | nt
COc1cccc(NC(=O)N(Cc2c[nH]c3ccccc23)C2CCCCCC2)c1 | nt | nt | -2.5% | nt | -13.2% | nt
CCOc1ccc(N(CC(=O)NN=C2CCN(C)CC2)S(=O)(=O)c2ccc(Br)cc2)cc1 | 0.4% | -0.2% | 2.9% | 5.5% | nt | -0.5%
CCOc1ccc(NC(=O)C2CCN(C(=O)N3CC(C)Oc4ccc(Cl)cc43)CC2)cc1 (stereo not given) | nt | nt | -6.1% | nt | nt | nt
C#CCSc1nnc(-c2ccc(C)cc2)o1 | 23.1µM* | 3.55µM* | 7.57µM* | ? | 12.6µM* | 2.24µM*
Cc1nc2ccc(NC(=O)Cc3ccsc3)cc2s1 | 11.6µM* | 2.82µM* | 12µM* | ? | ? | ?
CCC(C)c1ccc(-c2cc(C(=O)OCC(=O)Nc3cc(C)on3)c3ccccc3n2)cc1 (stereo not given) | 1.84µM* | ? | 2.69µM* | ? | 22.4µM* | 1.58µM*
Cc1ccc(S(=O)(=O)n2c(C)nc3ccccc32)cc1 | 1.7% | -5.8% | 1.6% | -0.6% | nt | 2.7%
O=C1/C(=C\c2cc(Br)cc(Br)c2O)SC(=S)N1Cc1ccccc1 | -17.7% | -1.3% | ? | 23.1µM* | nt | -1.0%
COc1cccc(C(=O)Nc2ccc3nc4n(c(=O)c3c2)CCCC4)c1 | -0.2% | 25.6% | 16.9µM* | ? | nt | ?
Cc1ccccc1-c1nnc(CS(=O)(=O)c2ccccc2)o1 | ? | 1.12µM* | 4.78µM* | ? | nt | 1.12µM*

Screening data deposited in PubChem by National Center for Advancing Translational Sciences (NCATS).
